This assay addresses T1, E. coli RNase P holoenzyme (M1 P RNA + rnpA protein) (UniProt P0A7Y8).
T1 sequence: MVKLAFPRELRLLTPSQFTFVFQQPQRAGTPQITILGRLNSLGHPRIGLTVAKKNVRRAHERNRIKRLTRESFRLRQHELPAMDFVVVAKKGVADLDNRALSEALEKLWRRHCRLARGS
Description: relative kcat/Km (krel) vs genomic leader AAAGAU (relative (reference leader = 1)); higher = faster RNase P cleavage. The method, then:
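HTS-Kin: a pool of ptRNA-Met (21C construct) with all 4096 combinations of 5' leader nucleotides N(-6) to N(-1) was processed in vitro by E. coli RNase P (P RNA + rnpA/C5 protein) under multiple-turnover conditions at 37 C, pH 8, 17.5 mM MgCl2. Residual substrate was Illumina-sequenced at several fractions reacted, and relative kcat/Km (krel) was computed by internal competition kinetics, calibrated to the genomic leader (AAAGAU = 1). The listed hexamer is the varied N(-6)..N(-1) leader (DNA letters), and it sits between a fixed 5' stem-loop flank (GCAUGCACGAAAGUGCGUGCUAUGAA) and the mature tRNA-Met starting GGCUACGUAGCUCAGUUGG. Two technical replicates are averaged.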

Where [1] appears, read: fraction of substrate reacted: ~9-10% (9.79% repeat 1, 9.1% repeat 2).
Setting [2] is: fraction of substrate reacted: ~13-16% (15.68% repeat 1, 13.17% repeat 2).
Setting [3] is: fraction of substrate reacted: ~26-29% (28.66% repeat 1, 26.4% repeat 2).

± gives the standard deviation of the averaged measurements. The full ranking holds about 4,100 sequences; the median of “relative kcat/Km (krel) vs genomic leader AAAGAU” is about 1.7, and the highest 2% start at about 6.5. Only a selection was taken, and the highest values are over-represented in it overall.

Regarding TGTTAA, the “relative kcat/Km” value is, setting by setting: under setting [1], 4.01 ± 0.87; under setting [2], 5.39 ± 1.7; under setting [3], 7.94 ± 3.5.

CATTGC: the “relative kcat/Km” value runs as follows: under setting [1], 3.51 ± 1.1; under setting [2], 4.2 ± 0.93; under setting [3], 5.82 ± 2.3.

In the case of AGCGAC, the “relative kcat/Km” value came to 3.26 ± 1.9 under setting [1], 3 ± 1.1 under setting [2] and 4.06 ± 1.3 under setting [3].

Consider ACGCAC, for which the “relative kcat/Km” value runs as follows: under setting [1], 1.83 ± 0.3; under setting [2], 2.12 ± 0.95; under setting [3], 3.59 ± 1.2.

For GTCCCC, the “relative kcat/Km” value under setting [1] was 2.87 ± 2.5, the “relative kcat/Km” value under setting [2] was 4.17 ± 0.82 and the “relative kcat/Km” value under setting [3] was 5.29 ± 1.4.

Turning to TGTTCC, the “relative kcat/Km” value reads like this: under setting [1], 2.41 ± 1.7; under setting [2], 3.08 ± 0.79; under setting [3], 3.89 ± 1.1.

Regarding AACGAA, the “relative kcat/Km” value by setting is: under setting [1], 2.84 ± 0.7; under setting [2], 3.68 ± 0.69; under setting [3], 5.36 ± 1.9.

On to GTCCTC, for which the “relative kcat/Km” value was 3.46 ± 0.61 under setting [1], 4.33 ± 0.75 under setting [2] and 6.46 ± 3 under setting [3].

In the case of TACTAG, the “relative kcat/Km” value reads like this: under setting [1], 3.46 ± 2; under setting [2], 3.248 ± 0.0033; under setting [3], 5.53 ± 2.

GATCAC: the “relative kcat/Km” value under setting [1] was determined as 2.93 ± 0.77, the “relative kcat/Km” value under setting [2] is 4.27 ± 1.3 and the “relative kcat/Km” value under setting [3] turned out to be 5.26 ± 2.1.

With TGTTAT, the “relative kcat/Km” value came out at 3.17 ± 1.4 under setting [1], 4.69 ± 0.22 under setting [2] and 6.81 ± 2.8 under setting [3].

In the case of ACGTAT, the “relative kcat/Km” value amounted to 2.73 ± 1.2 under setting [1], 3.73 ± 1.2 under setting [2] and 5 ± 1.8 under setting [3].

In the case of TATCTA, the “relative kcat/Km” value is 2.06 ± 0.75 under setting [1], 2.24 ± 0.15 under setting [2] and 2.97 ± 1.5 under setting [3].

In the case of ACTGTC, the “relative kcat/Km” value stood at 1.77 ± 1.3 under setting [1], 0.935 ± 0.31 under setting [2] and 1.12 ± 0.25 under setting [3].

With ATTCAT, the “relative kcat/Km” value stood at 2.95 ± 1.6 under setting [1], 3.71 ± 0.32 under setting [2] and 5.56 ± 2.2 under setting [3].

For ATATAA, the “relative kcat/Km” value under setting [1] came to 2.75 ± 1.4, the “relative kcat/Km” value under setting [2] worked out at 3.31 ± 0.47 and the “relative kcat/Km” value under setting [3] was 4.9 ± 1.7.

Take GGTTCA: the “relative kcat/Km” value under setting [1] turned out to be 1.01 ± 0.77, the “relative kcat/Km” value under setting [2] was 0.431 ± 0.36 and the “relative kcat/Km” value under setting [3] is 1.26 ± 0.44.

Regarding ATCATT, the “relative kcat/Km” value reads like this: under setting [1], 3.39 ± 1.4; under setting [2], 4.551 ± 0.032; under setting [3], 6.49 ± 2.6.

For the sequence AACCAT, the “relative kcat/Km” value runs as follows: under setting [1], 2.62 ± 1.1; under setting [2], 2.62 ± 0.3; under setting [3], 4.77 ± 2.

On to GATTAA, for which the “relative kcat/Km” value runs as follows: under setting [1], 3.21 ± 0.97; under setting [2], 3.86 ± 0.81; under setting [3], 5.57 ± 2.6.

Take GTCAAC: the “relative kcat/Km” value under setting [1] is 4.47 ± 1.7, the “relative kcat/Km” value under setting [2] is 5.05 ± 1.3 and the “relative kcat/Km” value under setting [3] was 7.94 ± 3.1.

Consider TCCTAT, for which the “relative kcat/Km” value reads like this: under setting [1], 4.03 ± 0.47; under setting [2], 6.02 ± 0.85; under setting [3], 9.38 ± 4.8.

Take TTGCCT: the “relative kcat/Km” value came to 1.95 ± 0.52 under setting [1], 1.33 ± 0.068 under setting [2] and 2.09 ± 0.58 under setting [3].

With CCCGCA, the “relative kcat/Km” value runs as follows: under setting [1], 3.38 ± 0.43; under setting [2], 3.43 ± 1.2; under setting [3], 4.58 ± 1.4.

With TCTACA, the “relative kcat/Km” value by setting is: under setting [1], 1.43 ± 0.68; under setting [2], 1.87 ± 0.44; under setting [3], 2.46 ± 1.1.

As to GTCGCC, the “relative kcat/Km” value is, setting by setting: under setting [1], 4.34 ± 1.4; under setting [2], 5.5 ± 0.42; under setting [3], 7.93 ± 3.1.

In the case of GGACAA, the “relative kcat/Km” value under setting [1] turned out to be 0.879 ± 0.43, the “relative kcat/Km” value under setting [2] is 1.34 ± 0.47 and the “relative kcat/Km” value under setting [3] was determined as 2.59 ± 0.96.

Consider CTCATC, for which the “relative kcat/Km” value amounted to 3.63 ± 1 under setting [1], 4.57 ± 0.43 under setting [2] and 6.8 ± 2.4 under setting [3].

For the sequence CGCGCA, the “relative kcat/Km” value was 1.86 ± 0.068 under setting [1], 2.64 ± 0.045 under setting [2] and 3.31 ± 0.91 under setting [3].

On to TACATC, for which the “relative kcat/Km” value reads like this: under setting [1], 3.03 ± 0.57; under setting [2], 4.44 ± 0.76; under setting [3], 6.8 ± 2.7.

As to CGCTAT, the “relative kcat/Km” value worked out at 3.49 ± 0.87 under setting [1], 4.44 ± 1.6 under setting [2] and 5.95 ± 2.4 under setting [3].

Turning to TCCGCA, the “relative kcat/Km” value under setting [1] turned out to be 4.56 ± 2.3, the “relative kcat/Km” value under setting [2] amounted to 5.02 ± 0.26 and the “relative kcat/Km” value under setting [3] worked out at 6.95 ± 2.4.

For the sequence CTCAGA, the “relative kcat/Km” value stood at 4.71 ± 1.4 under setting [1], 5.99 ± 1 under setting [2] and 8.03 ± 2.7 under setting [3].

For AGTCAG, the “relative kcat/Km” value runs as follows: under setting [1], 2.12 ± 2; under setting [2], 1.91 ± 0.42; under setting [3], 3.69 ± 0.62.

In the case of GCCAGA, the “relative kcat/Km” value is 2.6 ± 2 under setting [1], 2.26 ± 0.32 under setting [2] and 5.56 ± 1.6 under setting [3].

As to CTCGTA, the “relative kcat/Km” value under setting [1] is 3.1 ± 0.69, the “relative kcat/Km” value under setting [2] was determined as 3.21 ± 0.68 and the “relative kcat/Km” value under setting [3] was 4.83 ± 2.

For the sequence GACTTA, the “relative kcat/Km” value under setting [1] came to 3.03 ± 0.62, the “relative kcat/Km” value under setting [2] was found to be 4.15 ± 0.96 and the “relative kcat/Km” value under setting [3] came to 5.78 ± 2.2.

As to TGAAAG, the “relative kcat/Km” value reads like this: under setting [2], 1.15 ± 0.57; under setting [3], 2.65 ± 0.8.

For GGATGG, under setting [3], the “relative kcat/Km” value is 0.8644 ± 0.0076.

CTCTCT: the “relative kcat/Km” value under setting [1] was 4.48 ± 1, the “relative kcat/Km” value under setting [2] came to 4.84 ± 1.6 and the “relative kcat/Km” value under setting [3] turned out to be 7.22 ± 3.

With GCCCAG, the “relative kcat/Km” value is, setting by setting: under setting [1], 0.499 ± 0.44; under setting [2], 0.933 ± 0.79; under setting [3], 3 ± 0.76.

As to GAAGGT, under setting [3], the “relative kcat/Km” value came to 1.31 ± 0.065.

On to CGTCAC, for which the “relative kcat/Km” value worked out at 4.5 ± 2.1 under setting [1], 5.37 ± 0.7 under setting [2] and 6.77 ± 2 under setting [3].

With GTCTTT, the “relative kcat/Km” value reads like this: under setting [1], 4.65 ± 1.2; under setting [2], 5.87 ± 1.4; under setting [3], 8.44 ± 3.8.

As to TTGAGC, the “relative kcat/Km” value is, setting by setting: under setting [1], 1.16 ± 0.28; under setting [2], 1.24 ± 0.71; under setting [3], 1.47 ± 0.22.

For the sequence CTGCCT, the “relative kcat/Km” value under setting [1] stood at 2.67 ± 0.64, the “relative kcat/Km” value under setting [2] came out at 1.47 ± 0.29 and the “relative kcat/Km” value under setting [3] was determined as 1.91 ± 0.022.

Consider ACTAGG, for which the “relative kcat/Km” value under setting [3] worked out at 0.408 ± 0.15.

On to CAGAGT, for which the “relative kcat/Km” value under setting [3] was 0.537 ± 0.3.

TATTGG: the “relative kcat/Km” value under setting [1] was 0.568 ± 0.24 and the “relative kcat/Km” value under setting [3] stood at 1.46 ± 0.98.

For the sequence TACTGC, the “relative kcat/Km” value reads like this: under setting [1], 3.83 ± 1.5; under setting [2], 4.1 ± 0.86; under setting [3], 5.96 ± 1.5.

Regarding GTCACG, the “relative kcat/Km” value is, setting by setting: under setting [2], 1.84 ± 0.86; under setting [3], 3.97 ± 0.54.

TTATAA: the “relative kcat/Km” value runs as follows: under setting [1], 3.65 ± 1.4; under setting [2], 4.53 ± 0.46; under setting [3], 6.51 ± 2.4.

As to CCGTGC, the “relative kcat/Km” value stood at 1.254 ± 0.0079 under setting [1], 0.908 ± 0.54 under setting [2] and 1.84 ± 0.71 under setting [3].

Values taken from the supplement of paper PMC9433436.
